Bioassay records: PubChem BioAssay, National Center for Advancing Translational Sciences (NCATS)
An excerpt weighted towards active compounds, which were near 3.3% of everything screened.
VACV Venus inh: qHTS for Stage-Specific Inhibitors of Vaccinia Orthopoxvirus: Venus Reporter Primary qHTS. Vaccinia virus Venus reporter expression, fluorescence. Potency, µM (series often up to 36.5 µM), for inactives: top-dose activity change, negative = inhibition, usual class: inhibitors. actives 0.46% (n = 330,000). AID 720580, 2013; calls by dose curve; tested in A549 cells; also: nearly all actives have a fitted effect of over 30% in size
VACV mCherry inh: qHTS for Stage-Specific Inhibitors of Vaccinia Orthopoxvirus: mCherry Reporter Primary qHTS; Potency, µM (titrated, usually from 36.5 µM), without a hit: at the top dose activity change, negative = inhibition, most hits filed as inhibitors; actives 0.63% (n = 310,000); Vaccinia virus mCherry reporter infection, fluorescence; calls by dose curve; tested in A549 cells; also: nearly all actives have a fitted effect of over 35% in size
HCV inhibitor: qHTS Assay for Inhibitors of Hepatitis C Virus (HCV) | AID 651820, 2012 | actives 3.4% (n = 340,000) | Huh7.5.1 HCVcc-Cre infection, luciferase reporter, 44 h | Potency, µM (highest dose often 41.8 µM), inactives show at the top dose activity change, negative = inhibition, hits mostly inhibitors; active = well fitted inhibition curve with a large enough effect; inconclusive = small, poorly fitted or top-dose-only effect, or another doubt; inactive = no such curve, though single readings can be large or run the other way
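1,000 cells/well; 4 h culture; + compound; + HCVcc-Cre (~0.5 moi); 44 h; luciferase substrate, RT 15 min; read 15 sec.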
Numbers without * were called inactive; i = inactive; ? = inconclusive; . = no result given; [ ] = another dose, or the depositor's remark. % is scaled to controls: 0 for no effect and ±100 for the full control effect; potency is read from the fitted curve at half-maximal effect.

SMILES | VACV Venus inh | VACV mCherry inh | HCV inhibitor
CCC(C)[C@H](NC(=O)N1CCn2c1nc1ccccc12)C(=O)NCc1ccccc1 (stereo not given in full) | ? | -10.1% | -1.4%
CCOc1ccccc1N(C)S(=O)(=O)c1ccc2c(c1)CC(C)N2C(=O)C1CC1 (stereo not given) | -16.7% | -12.1% | ?
COc1cc(OC)cc(-c2oc(=O)c3cc(OC)c(OC)cc3c2C#CCCO)c1 | -14.4% | i | ?
O=C(CCSCc1ccccc1Cl)NCc1ccc(F)cc1Cl | -2.4% | -5.2% | .
CCN(CC)c1ccc(/C=C/c2cccc[n+]2C)c(OC)c1 | i | 98.0% | 0.891µM*
CCC1CCC2(CC1)NC(=O)N(CC(=O)Nc1cccc(S(=O)(=O)N(C)c3ccccc3)c1)C2=O (stereo not given) | . | . | 8.91µM*
CCC(/C=C/C(C)C1CCC2C3CC=C4CC(O)CC[C@@]4(C)C3CC[C@@]12C)C(C)C (stereo not given in full) | -4.5% | -9.4% | .
COc1cc(-c2nc(-c3ccccn3)no2)cc(OC)c1OC | -14.4% | -22.8% | 3.98µM*
Cn1nc(Cc2n[nH]c(=S)n2C)c2ccccc2c1=O | -7.1%[7.34 µM] | i[7.34 µM] | 9.7%
CCc1c(C#N)c(SCCC(=O)Nc2ccc(F)cc2)nc2c1C(=O)CC(C)(C)C2 | ? | . | 11.2µM*
Cc1ccccc1NC(=O)CSc1cn(CC(=O)N(C(C)C)C(C)C)c2ccccc12 | -7.5% | 1.0% | .
COCC1CCCN(Cc2ccc3c(c2)CN(C(=O)c2ccc(-c4ccc(C)o4)cc2)CCO3)C1 (stereo not given) | -10.4% | -12.3% | .
Cn1c(CO)c(-c2ccccc2)c2cc([N+](=O)[O-])ccc21 | ? | ? | 10µM*
CCOC(=O)C1(O)Oc2cc(OC)cc(OC)c2C(=O)C1c1ccccc1 (stereo not given) | -10.9% | -6.2% | .
Cc1csc(N/N=C/c2c(F)cccc2Cl)n1 | 5.01µM* | 3.55µM* | 2.9%
COc1cccc(/C=N/NC(=O)COc2cccc3cccnc23)c1O | -25.3% | 12.6µM* | ?
CN(c1ccccc1)S(=O)(=O)c1ccc(C(=O)NCc2ccccc2CN2CCCC2)cc1 | -10.1% | -16.3% | 10µM*
CCOc1ccc(CNC(=O)Cn2nc(C)c3nn(-c4ccc(Cl)cc4)c(C)c3c2=O)cc1OC | -8.4% | -14.9% | .
CC(=O)c1c2c3c(c(Br)ccc3n(C)c1=O)C(=O)c1ccccc1-2 | 4.6% | i | -6.3%
Cc1cc(NC(=O)c2ccc(C)s2)n(-c2nc3ccccc3[nH]2)n1 | ? | -11.2% | ?
Cn1cc(S(=O)(=O)N2CCCC2)cc1C(=O)Nc1ccc(C(F)(F)F)cc1 | -10.7% | -7.9% | .
O=C(Nc1ccc(-c2nc3ccccc3o2)cc1)c1ccc(N2C(=O)C3C4C=CC(C4)C3C2=O)cc1 (stereo not given) | -18.8% | i | 3.98µM*
O=C(NC(=S)Nc1ccc(CN2CCOCC2)cc1)c1ccc2c(c1)OCCO2 | ? | ? | 35.5µM*
CC1CCN(Cc2c(C(=O)N/N=C/c3ccccc3O)nnn2-c2nonc2N)CC1 | ? | 2µM* | 3.55µM*
CC(=O)Nc1ccc(-c2ccnc3c2CC(C)(C(=O)NCc2ccc(F)c(F)c2)O3)cc1 (stereo not given) | -25.6% | -23.3% | .
SMILES | VACV Venus inh | VACV mCherry inh | HCV inhibitor
Cc1ccc(NC(=O)Cc2csc(C)n2)c(C)c1 | -2.9% | 2.7% | .
CC(=O)N1CCc2cc(S(=O)(=O)NC(CC(C)C)C(=O)NCCc3ccc(C)cc3)ccc21 (stereo not given) | 8.2% | -0.8% | .
CCc1ccc(NC(=O)c2ccc3c(=O)n4c(nc3c2)CCCCC4)cc1 | -3.8%[7.34 µM] | -6.2%[7.34 µM] | 10µM*
Cc1c(C(C)C)c(=O)n(-c2ccc(S(=O)(=O)NCc3ccccc3)cc2)n1C | -11.5% | -20.1% | 0.891µM*
CN(C)C1(CNC(=O)COc2cccc(Cl)c2)CCCCC1 | 6.5% | 13.5% | .
CC1CCC(C(C)C)C(OC(=O)COC(=O)c2ccccc2N)C1 (stereo not given) | -11.1% | -5.0% | 8.9%
COc1cccc(NC(=O)CSc2ccc(-c3sc(C)nc3C)nn2)c1 | -19.6% | ? | 31.6µM*
CCN1C(=O)[C@H]2[C@@H](c3ccc(-c4cccc(Cl)c4)c(OC)c3)N[C@@](Cc3ccccc3)(C(=O)OC)[C@H]2C1=O | ? | i | 0.1%
O=S(=O)(c1ccc(OC(F)(F)F)cc1)N1CCC(O)(c2cccc(C(F)(F)F)c2)CC1 | . | . | 8.91µM*
C=CCn1c(O)c(N=NC(=O)CNC(=O)Cc2ccccc2)c2ccccc21 | -20.8% | -13.0% | ?
Cc1ccc(C(=O)NC(=S)Nc2cccnc2Cl)cc1 | -15.0% | -2.3% | -23.4%
CN(C)CCCN(Cc1ccccc1)C(=S)Nc1ccc(F)c(Cl)c1 | -29.8% | -21.6% | ?
Cc1cc2oc(C(=O)Nc3c(C(=O)Nc4ccccc4)oc4ccccc34)cc(=O)c2cc1C | 7.6% | -7.9% | .
N#C/C(=C\c1ccc(Sc2ccccc2)o1)c1nc2ccccc2[nH]1 | -23.5% | -8.5% | ?
CCOc1ccc(NC(=O)CCS(=O)(=O)c2ccc3nc(C)sc3c2)cc1 | -5.5% | -20.7% | .
Cc1cc(NC(=O)c2cccc(S(=O)(=O)N3CCCCCC3)c2)n(-c2ccccn2)n1 | -21.7% | . | 6.8%
CC(C)OC(=O)C(C(=O)C(F)(F)F)c1cc(NS(=O)(=O)c2ccc3c4c(cccc24)C(=O)N3)ccc1O (stereo not given) | -2.0% | -8.9% | .
COc1cc(NC(=O)c2cccs2)ccc1NC(=O)Cc1ccccc1 | -19.2% | -18.1% | ?
O=S(=O)(Nc1ccc(-c2csc(-c3ccccc3)n2)cc1)c1ccccc1 | -17.5% | ? | ?
Cc1nn(C(C)C(=O)NCC2CCCO2)c(C)c1[N+](=O)[O-] (stereo not given) | . | . | 1.3%
COc1ccc(C(=O)N2CCc3ccc(NC(=O)c4ccccn4)cc3C2)cc1F | . | . | 11.2µM*
COc1ccc(OC)c(C(=O)/C=C/c2cccnc2)c1 | -24.8% | ? | ?
COc1ccc(OC)c2c(=O)cc(C(=O)O)[nH]c12 | -5.6% | -8.4% | 7.8%
COC(=O)C(Cc1c[nH]c2ccccc12)NC(=O)COc1ccc(Cl)cc1Cl (stereo not given) | -5.9%[7.34 µM] | -13.5%[7.34 µM] | .
CC1CCN(CCCNC(=O)c2ccc3c(=O)n(CCc4ccccc4)c(=O)[nH]c3c2)CC1 | . | . | 8.91µM*
SMILES | VACV Venus inh | VACV mCherry inh | HCV inhibitor
CN(C)CCCNC(=O)C[C@H]1C[C@H](C(=O)N2CCCCC2)[C@@]2(C)c3[nH]c4cc(-c5ccco5)ccc4c3CCN2C1=O | -14.4% | ? | ?
CCCn1c(CN(Cc2ccccc2)Cc2ccccc2)nc2c1c(=O)n(C)c(=O)n2C | -12.0% | -27.9% | 7.94µM*
CCCCNc1c(CCc2ccccc2)nc2nc(C)cc(C)n12 | -6.6% | -10.8% | .
CCSc1nc2nn(-c3ccccc3)c(=O)c-2c2n1CCCCC2 | 5.5% | . | -10.6%
O=C(CSCc1cnn(-c2ccccc2)c1-n1cccc1)NCc1ccccc1F | -19.5% | -17.0% | .
COc1cc2c(cc1OC)/C(=C/c1ccc(N(C)C)cc1)C=C2 | -18.3% | -7.0% | .
Cc1cccc(Nc2nc(N)nc(CCl)n2)c1C | ? | ? | -74.8%
COc1ccc(Oc2nc(-c3cccnc3)nc3ccccc23)cc1 | -14.5%[7.34 µM] | -19.9%[7.34 µM] | ?
